From PubChem BioAssay
ELG1 DNA repair = ELG1-dependent DNA repair inhibition | HEK293T ELG1-luciferase reporter, luminescence, 16 h; DNA damage induced by 5-fluorouridine | Potency, µM (top dose mostly 46.1 µM), actives largely listed as inhibitors | 330,000 tested, 2.3% active | AID 504467; also: nearly all actives have a fitted effect of over 55% in size
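Cells (2,000 per well) received 5-fluorouridine plus test compound or DMSO and were incubated 16 hr at 37 °C, 5% CO2. Luciferase activity was read by luminescence 30 min after ONE-Glo addition; signal suppression marked inhibition of damage-induced ELG1 function.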
SMN2 splice enh = SMN2 splice variant enhancement; HEK293 SMN2-luciferase splicing reporter, luminescence, 30-36 h; Potency, µM (doses to about 46.1 µM), hits mostly activators; AID 1458; 210,000 tested, 2.8% active; also: nearly all actives have a fitted effect of over 55% in size
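HEK293 cells carry an SMN2 minigene-luciferase reporter in which exon 7 inclusion puts luciferase in frame. Cells were seeded at 2000 cells/well, attached for 10-12 hours, then exposed to compounds for 30-36 hours at 37C before ONE-Glo luminescence.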
ELG1 genotox = genotoxicity induction in ELG1-luciferase HEK293T cells | HEK293T ELG1-luciferase reporter, luminescence, 16 h | Potency, µM (top dose mostly 46 µM), hits mostly activators | 330,000 tested, 1.3% active; also: nearly all actives have a fitted effect of over 60% in size
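HEK293T cells expressing luciferase-tagged ELG1 were treated with compound or DMSO for 16 hr at 37°C. Luciferase activity was then read after 30 min with ONE-Glo at room temperature; rising signal flags genetic stress.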
FLuc modulator = inhibits or activates purified firefly luciferase, miR-21 counter-screen | P08659 | purified FLuc, Km substrates, luminescence inhibition | Potency, µM (series often up to 57.5 µM), usual class: inhibitors | 360,000 tested, 6.9% active; also: nearly all actives have a fitted effect of over 55% in size
Target sequence (P08659 whole entry, looked up): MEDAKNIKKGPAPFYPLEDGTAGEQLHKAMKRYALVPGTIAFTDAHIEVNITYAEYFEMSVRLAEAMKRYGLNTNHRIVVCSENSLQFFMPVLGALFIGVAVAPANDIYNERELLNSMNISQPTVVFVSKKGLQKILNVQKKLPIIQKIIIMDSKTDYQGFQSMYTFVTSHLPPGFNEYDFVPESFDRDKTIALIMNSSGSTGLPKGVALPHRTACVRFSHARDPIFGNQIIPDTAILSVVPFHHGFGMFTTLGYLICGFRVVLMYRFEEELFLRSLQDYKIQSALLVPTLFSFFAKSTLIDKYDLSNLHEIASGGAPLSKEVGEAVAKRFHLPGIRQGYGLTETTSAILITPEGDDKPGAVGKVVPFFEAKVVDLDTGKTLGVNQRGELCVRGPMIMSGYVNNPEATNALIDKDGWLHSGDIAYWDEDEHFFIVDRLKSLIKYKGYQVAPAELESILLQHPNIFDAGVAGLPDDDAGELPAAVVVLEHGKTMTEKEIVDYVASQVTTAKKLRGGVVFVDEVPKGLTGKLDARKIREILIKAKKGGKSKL
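Biochemical qHTS of compounds, final roughly 60 µM downward over six points, against 10 nM purified firefly luciferase using Km concentrations of substrates (10 uM D-luciferin, 10 uM ATP) in Tris acetate pH 7.5 buffer; luminescence output.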
Rab9 promoter act = activates the Rab9 promoter; 320,000 tested, 2.8% active; Huh7 Rab9 promoter-luciferase reporter, luminescence, 24 h; Potency, µM (highest dose often 9.22 µM), usual class: activators; also: nearly all actives have a fitted effect of over 60% in size
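Using Huh7 cells stably transfected with Rab9 promoter–luciferase, compounds were incubated 24 h at 37 °C, 5% CO2; luciferase luminescence was read 10 min after reagent addition.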
NPC1 prom act = activates the NPC1 promoter; Huh7 NPC1 promoter luciferase reporter, 24 h; Potency, µM (top dose mostly 9.22 µM), usual class: activators; 320,000 tested, 2.4% active; also: nearly all actives have a fitted effect of over 60% in size
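Stably transfected Huh7 (NPC1 promoter→luciferase), 1500 cells/well in Opti-MEM + 10% FBS, 2 h settle, then compound 24 h at 37 °C. Luminescence after 10 min with Amplite reagent.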
Each line names hits and unclear results; the compound was inactive in the other large screens. A selection: hits, their analogues and other compounds. The true share with any hit is near 9.2%. Calls follow the shape of the dose curve; as a rule, active = well fitted curve in the direction sought with a large enough effect; inconclusive = small, poorly fitted or top-dose-only effect, or another doubt; inactive = no such curve, though single readings can be large; an effect the other way counts as inactive or inconclusive.

COc1ccc(O)c(-c2cc(-c3cccs3)[nH]n2)c1	ELG1 DNA repair inconclusive, SMN2 splice enh inconclusive, FLuc modulator 21µM, Rab9 promoter act inconclusive
Cc1ccc(S(=O)(=O)Nc2ccc3c(c2)n(C)c(=O)n3C)c(C)c1	ELG1 DNA repair inconclusive, ELG1 genotox inconclusive (no result: SMN2 splice enh)
N#CCC(=O)Nc1ccc(C(=O)OCC(=O)c2ccc3c(c2)OCCO3)cc1	ELG1 DNA repair inconclusive, FLuc modulator 10.7µM, Rab9 promoter act inconclusive, NPC1 prom act inconclusive
Cc1nnc(SCC(=O)NC2CCCc3c2cnn3-c2ccccc2F)o1 (stereo unspecified)	none (no result: SMN2 splice enh)
COc1ccc(NC(=O)CSc2nnc(NC(=O)Nc3ccccc3)s2)c(OC)c1	none (no result: ELG1 DNA repair, SMN2 splice enh, ELG1 genotox, Rab9 promoter act, NPC1 prom act)
Cc1ccc(C(=O)C(NC(=O)c2ccco2)N2CCOCC2)cc1 (stereo unspecified)	ELG1 DNA repair inconclusive, SMN2 splice enh 13µM, ELG1 genotox 18µM, Rab9 promoter act inconclusive, NPC1 prom act inconclusive
NC(=O)C1CCN(C(=O)CSc2nc3ccccc3s2)CC1	ELG1 DNA repair inconclusive
Fc1cccc(C2NN=C(c3ccccc3)S2)c1 (stereo unspecified)	ELG1 DNA repair inconclusive, SMN2 splice enh 11µM, ELG1 genotox 2.3µM, FLuc modulator 1.1µM, Rab9 promoter act 2.8µM, NPC1 prom act 2.2µM
COc1ccc(NC(=O)c2cccnc2)cc1	ELG1 DNA repair inconclusive (no result: SMN2 splice enh)
O=c1cc(-c2ccccc2)oc2ccc(O)cc12	ELG1 DNA repair inconclusive, ELG1 genotox 21µM, FLuc modulator 9.5µM, Rab9 promoter act 4µM, NPC1 prom act 2.8µM (no result: SMN2 splice enh)
COc1ccc(C)cc1S(=O)(=O)N(CC(=O)NCc1ccc(Cl)cc1)Cc1ccccc1	ELG1 DNA repair inconclusive
Nc1c(C(=O)NCc2ccccc2)c2nc3ccccc3nc2n1CCCN1CCOCC1	ELG1 DNA repair 21µM
COc1ccc2nc(/C=N/NC(=O)[C@H](C)NC(=O)OC(C)(C)C)ccc2c1	ELG1 DNA repair inconclusive, SMN2 splice enh inconclusive, ELG1 genotox inconclusive, FLuc modulator 5.4µM
COc1ccc(Nc2cc(C)c3cc([N+](=O)[O-])ccc3n2)cc1	ELG1 DNA repair inconclusive, FLuc modulator 17µM (no result: SMN2 splice enh)
COc1ccc(CCNC(=O)C/C(C)=N/NC(=O)c2ccc([N+](=O)[O-])cc2Cl)cc1OC	none (no result: SMN2 splice enh)
COc1ccc(CCNc2ncnc3c2c(C)c(C)n3CCO)cc1OC	ELG1 DNA repair 23µM, FLuc modulator inconclusive (no result: SMN2 splice enh)
Cn1ccnc1SCC(=O)NC1CCCC1	none (no result: SMN2 splice enh)
Cc1csc(=Nc2ccc(S(=O)(=O)N3CCOCC3)cc2)n1Cc1ccco1	ELG1 DNA repair 15µM
O=C(CNC(=O)c1ccc(Cl)cc1)NCc1ccccn1	none (no result: SMN2 splice enh)
O=C(NCC1CCCO1)c1cc2nc(-c3ccco3)cc(C(F)(F)Cl)n2n1 (stereo unspecified)	none (no result: SMN2 splice enh)
Cc1ccc(NC(=O)c2c(C)nn(-c3ccccc3)c2Cl)cc1	ELG1 DNA repair inconclusive, FLuc modulator 15.1µM
CS(=O)(=O)c1cnc2c(-c3ccsc3)cnn2c1N	ELG1 DNA repair inconclusive, SMN2 splice enh 13µM, ELG1 genotox 21µM, FLuc modulator 11µM, Rab9 promoter act 2.8µM, NPC1 prom act 2.8µM
CC(C)(C)NC(=O)CSc1nc2ccc(NC(=O)CSc3nnc(N)s3)cc2s1	ELG1 DNA repair 16µM, FLuc modulator 12µM
COc1cccc(/C=N/NC(=S)NC2CC3CC2C2C=CCC32)c1O (stereo unspecified)	ELG1 DNA repair inconclusive, FLuc modulator 5.4µM (no result: SMN2 splice enh)
COC(=O)c1ccc(C(=O)OC)c(NC(=O)c2cnn3c(C(F)F)cc(-c4ccccc4)nc23)c1	none (no result: ELG1 DNA repair, SMN2 splice enh, ELG1 genotox, Rab9 promoter act, NPC1 prom act)
COC(=O)Nc1nnc(-c2ccccc2OC)s1	ELG1 DNA repair inconclusive, ELG1 genotox inconclusive, FLuc modulator 10.7µM, Rab9 promoter act 2.24µM, NPC1 prom act 3.55µM (no result: SMN2 splice enh)
O=C1OC(c2ccc3c(c2)OCO3)N(C(=O)c2ccc(Cl)c(Cl)c2)c2ccccc21 (stereo unspecified)	ELG1 DNA repair inconclusive, SMN2 splice enh 12.6µM, ELG1 genotox inconclusive, Rab9 promoter act 3.16µM, NPC1 prom act inconclusive
COc1ccc(-c2c(C)nn3c(N)c(-c4ccccc4)cnc23)cc1OC	FLuc modulator inconclusive (no result: SMN2 splice enh)
O=C(CSc1nc2ccccc2[nH]1)N/N=C/c1ccco1	ELG1 DNA repair inconclusive, ELG1 genotox inconclusive, FLuc modulator inconclusive (no result: SMN2 splice enh)
CCC1CN(C(=O)N2CCC(C(=O)NCc3cccc(F)c3)CC2)c2ccccc2O1 (stereo unspecified)	none (no result: SMN2 splice enh)
c1ccc2c(c1)Cc1ccccc1O2	none (no result: SMN2 splice enh)
O=C(Nc1ccccc1)c1nccn1Cc1ccc(F)cc1	ELG1 DNA repair inconclusive, FLuc modulator inconclusive, Rab9 promoter act inconclusive
CC1(C)C(C(=O)OCC(Cl)(Cl)Cl)N2C(=O)C(NC(=O)Cc3ccccc3)C2S1=O (stereo unspecified)	none (no result: SMN2 splice enh)
COc1ccc(C2NN=C(c3ccc(C)cc3)S2)cc1OC (stereo unspecified)	ELG1 DNA repair inconclusive, SMN2 splice enh 11µM, ELG1 genotox inconclusive, FLuc modulator 2.4µM, Rab9 promoter act 1.4µM, NPC1 prom act 2.2µM
